The whole screen tested about 220,000 compounds, of which about 240 (0.11%) were called active. The sample holds actives, similar compounds and a random draw of the others, so the mix is not that of the screen.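 Rule for the calls: active = inhibition of 50% or more in the single-dose primary screen; inactive = inhibition below 50%.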

In the experiment the test system is hexokinase 1 [Trypanosoma brucei]. Put plainly: Trypanosoma brucei hexokinase 1 inhibitors, primary screen, biochemical, G6PDH-coupled NADH absorbance, MLSCN library (AID 1430). The conditions noted are these: recombinant TbHK1, G6PDH-coupled NADH A340; at 10 µM; active compounds read high.
With `O=C(Cn1cnc([N+](=O)[O-])n1)NCCc1ccccc1`, the inhibition (as a rule, the relative decrease from the control value, in per cent) is -4.47% (inactive). The result for `CC(=O)NC(Cc1ccc(F)c(F)c1)C(=O)NC1CCN(c2nnnn2-c2ccccc2)CC1` (stereo not given) reads -4.26% (inactive).

With `COC(=O)C1CCN(CC(N)=O)CC1`, the inhibition is 60.6% (active). As for `O=C(O)c1cccnc1NC1CCCC1`, the inhibition is -18.1% (inactive). The result for `CCCc1nc(-c2cc3cc(C)ccc3[nH]c2=O)no1` reads -10.1% (inactive); that for `S=c1nccc(-c2cc(Cl)sc2Cl)[nH]1`, -7.08% (inactive); that for `O=C(CCC1CCCN(C(=O)Cc2ccc(F)cc2)C1)N1CCN(c2ccccn2)CC1` (stereo not given), -6.3% (inactive). For `COc1ccc(NS(=O)(=O)c2cc(NC(=O)CC(=O)c3ccc([N+](=O)[O-])cc3)ccc2C)cc1` the value was -3.8% (inactive). For `O=C(NNC(=O)c1csc(-c2cccnc2)n1)Nc1ccc(Cl)cc1` the value was 1.85% (inactive); for `Cc1ccc(Oc2nc(-c3ccccn3)nc3ccccc23)cc1`, -12.7% (inactive).

In the case of `Cc1nc(-c2ccc(Cl)cc2)sc1C(=O)NN`, the inhibition was -13% (inactive). For `COC(=O)c1c(NC(=O)CCCC(=O)O)sc2c1CCCCC2` the value was -10.9% (inactive); for `COc1ccc(C(C(=O)NC(C)(C)C)N(C(=O)Cn2nnc3ccccc32)c2ccc(C(C)=O)cc2)cc1O` (stereo not given), -2.52% (inactive); for `C#CCOCCOCCOCCNc1nc(N2CCN(C(=O)[C@H](CCC(=O)O)n3cc(C(N)CO)nn3)CC2)nc(N2CCN(C(=O)[C@H](Cc3ccc(O)cc3)n3cc(C(N)[C@H](C)CC)nn3)CC2)n1` (stereo not given in full), -6.04% (inactive).

As to `O=C(Cn1c(N2CCN(C/C=C/c3ccccc3)CC2)nc2ccccc21)c1ccccc1`, the inhibition is -2.21% (inactive). For `Cc1ccc(CNC(=O)CC2Sc3ccccc3NC2=O)cc1` (stereo not given) the value was -3.22% (inactive); for `CCOc1cnc(-c2c(-c3ccccc3Cl)noc2C)o1`, -3.33% (inactive).

As for `CCOC(=O)N1CCC(C(N)=O)CC1`, the inhibition is 4.5% (inactive). The result for `Cc1c(Cl)c([N+](=O)[O-])nn1Cc1ccc(C(=O)N/N=C\c2cc(Cl)ccc2O)o1` reads 0.728% (inactive); that for `COC(=O)CN1C(=O)N/C(=C/c2ccc(OC)c(C)c2OC)C1=O`, -28.4% (inactive); that for `CCN(CC(=O)Nc1ccc(Cl)c(S(=O)(=O)N(C)C)c1)Cc1nc2ccccc2c(=O)[nH]1`, -2.75% (inactive). Turning to `O=C(O)C(c1ccccc1)C1(O)CCCCC1` (stereo not given), the inhibition is -7.32% (inactive).

For the compound `Cc1cccc(NC(=S)N2CCC(O)CC2)c1C`, the inhibition is 5.41% (inactive). For `O=S(=O)(NC1CCCCC1)c1ccc(F)c2ccccc12` the value was 2.7% (inactive); for `O=C(c1ccc(N2CCOCC2)c([N+](=O)[O-])c1)N1CCN(S(=O)(=O)c2cccs2)CC1`, -0.582% (inactive). The result for `Cc1cc(Cl)ccc1OCCCC(=O)NCc1ccncc1` reads 3.38% (inactive); that for `O=C(CN1C(=O)C2C3C=CC(C3)C2C1=O)NCC1COc2ccccc2O1` (stereo not given), -4.57% (inactive); that for `C=CCn1c(COc2ccc(F)cc2)nnc1SCC(=O)Nc1cccc(S(N)(=O)=O)c1`, -3.84% (inactive). The result for `CSc1ccccc1NC(=O)Cc1ccc(Br)cc1` reads 32.7% (inactive). Turning to `CCN(/N=C/c1ccc(N(C)C)cc1)c1nc2ccccc2[nH]1`, the inhibition is -4.95% (inactive). On to `O=C(c1ccncc1)c1ccc([N+](=O)[O-])cc1`, for which the inhibition was -1.97% (inactive). The result for `Cc1cc(OC(=O)c2ccccc2)c([N+](=O)[O-])c(=O)[nH]1` reads -5.67% (inactive). As for `Cc1nn(-c2ccccc2)c(=O)c2noc(C)c12`, the inhibition is -6.64% (inactive). The result for `COc1ccc(CN(C)Cc2nc3cc(OC)c(OC)cc3c(=O)[nH]2)c(OC)c1` reads 1.93% (inactive). For `CC1(C)CC(=O)C=C(NCCCN2CCCC2=O)C1` the value was 0.498% (inactive); for `Cn1nc(C(F)(F)F)cc1-c1ccc(/C=C(\C#N)C(=O)c2cccc(C(F)(F)F)c2)s1`, 20.2% (inactive); for `COC(=O)c1ccc(/C=N/OCC(=O)Nc2cc(F)ccc2F)cc1`, -4.64% (inactive). For `CCN(C(=O)CN1CCN(Cc2ccccc2)CC1)c1c(N)n(Cc2ccccc2)c(=O)[nH]c1=O` the value was 4.79% (inactive); for `Cc1cccc(C)c1NC(=O)C(c1ccccc1)N1CC(=O)Nc2ccccc21` (stereo not given), 3.26% (inactive); for `O=C(Nc1ccccc1)c1cc2ccccc2[nH]1`, -8.21% (inactive).

Take `COc1cc(CN(C)Cc2nc3cc(C(F)(F)F)ccc3c(=O)[nH]2)ccc1OC(F)F`: the inhibition was 1.94% (inactive). The result for `O=C(Nc1ccc(S(=O)(=O)N2CCOCC2)cc1)c1ccc2ncsc2c1` reads -11% (inactive); that for `CCCCN(C(=O)c1ccc(OC(F)(F)F)cc1)c1c(N)n(CCC)c(=O)[nH]c1=O`, 2.61% (inactive); that for `CCOC(=O)/C(=N\Nc1ccccc1Cl)N(C)C1CCS(=O)(=O)C1` (stereo not given), -29.3% (inactive). The result for `COCCNc1cc(NCCOC)c([N+](=O)[O-])cc1[N+](=O)[O-]` reads -26.9% (inactive). For the compound `O=C(CN1C(=O)C2C3C=CC(C3)C2C1=O)NCCc1ccccc1Cl` (stereo not given), the inhibition is 57.8% (active).

In the case of `Cc1ccc(-c2nc(SCC(=O)Nc3ccccc3OC(F)F)c3c(C)c(C(=O)O)sc3n2)cc1`, the inhibition is -36.7% (inactive).

Take `COCCNC(=S)N/N=C/c1c(C)[nH]c2ccccc12`: the inhibition is -58.6% (inactive). For `CC(=O)c1ccc(S(=O)(=O)Nc2ccc(C(=O)NCC(c3ccccc3)N(C)C)cc2)cc1` (stereo not given) the value was -5.8% (inactive); for `Cc1ccc(Cl)c(OCC(=O)NN2CCN(C)CC2)c1`, -3.39% (inactive); for `O=S(=O)(NCc1ccco1)c1cnc(Cl)c(Cl)c1`, 8.75% (inactive). On to `CC1CC(C)CN(S(=O)(=O)c2ccc(C(=O)NN3CCOCC3)cc2)C1` (stereo not given), for which the inhibition was -4.58% (inactive).

Turning to `COc1cc(/C=C2\SC(=S)N(Nc3ncc(C(F)(F)F)cc3Cl)C2=O)cc(OC)c1OC`, the inhibition was -3.09% (inactive). Regarding `N#Cc1ccc(Oc2ccc(C(F)(F)F)cc2NC(=O)c2ccc(F)cc2)cc1`, the inhibition is -2.47% (inactive). The result for `O=C(NCCN1CCOCC1)c1cc(Sc2cccc(Cl)c2)nc2ccccc12` reads -12.6% (inactive). The result for `Fc1ccc(/C=N/Nc2nc(-c3cccnc3)nc3ccccc23)cc1` reads -55.8% (inactive); that for `Cc1cc(=O)oc(C)c1C(=O)NC1CC(C)(C)NC(C)(C)C1`, -4.42% (inactive). For `CCOC(=O)C1CCN(CCC(=O)Nc2cccc(C)c2)CC1`, the inhibition was -3.14% (inactive). Regarding `COc1ccc(C(C#N)Nc2ccccc2C)cc1` (stereo not given), the inhibition is 4.57% (inactive). For `Cc1ccc2[nH]c(C)c(CCNC(=O)NC3CCCCC3)c2c1` the value was -1.75% (inactive); for `Cc1ccc(NC(=O)Nc2cc(-c3ccccc3)nn2C)cc1Cl`, -21.8% (inactive).

As to `O=C(CCN1C(=O)C2C3C=CC(C3)C2C1=O)Nc1ccccc1F` (stereo not given), the inhibition was -3.82% (inactive). The result for `CCC(C)Cn1c(O)cc2nn(-c3nc4ccccc4s3)c(=O)c-2c1C` (stereo not given) reads -9.68% (inactive). For `CCc1ccc(NC2Nc3cc(C)nn3S2)cc1` (stereo not given) the value was -2.97% (inactive); for `OCCCNC(c1ccccc1)c1ccc(O)cc1` (stereo not given), 0.734% (inactive).

As for `CC(C)CNC(=O)COC(=O)/C=C/c1ccco1`, the inhibition was -4.39% (inactive). For `COc1ccc(CC(=O)NCc2nnc(SCC(=O)Nc3nccs3)n2C)cc1` the value was -2.5% (inactive); for `CCOCCCNC(=O)C(NC(=O)c1ccccc1O)c1ccccc1` (stereo not given), -9.74% (inactive); for `O=C(O)COc1ccc(/C=N/O)cc1Br`, 6.57% (inactive). The result for `O=C(CCc1[nH]c2ccccc2c1Sc1ccccc1)N(CCO)CCO` reads 19.8% (inactive); that for `CC(=O)O[C@]1(C(C)=O)CC[C@H]2[C@@H]3C=C(C)C4=CC(=O)CC[C@]4(C)[C@H]3CC[C@@]21C`, -3.98% (inactive). For `Cc1ccc(NC(=O)C(=O)NCC2CCN(C(=O)c3cccc([N+](=O)[O-])c3)CC2)cc1` the value was -4.84% (inactive); for `C/C(=N/NC(=O)CSc1ccccn1)c1ccc([N+](=O)[O-])cc1`, -9.77% (inactive).

As to `N#C/C(C(=S)Nc1ccccc1)=C1/NN=C(N2CCOCC2)N1c1ccccc1`, the inhibition is -22% (inactive). Take `S=C(NCc1ccc2c(c1)OCO2)NCc1ccco1`: the inhibition is -4.45% (inactive).

Regarding `CC1(C)CC(=O)C=C(NCCN2CCNCC2)C1`, the inhibition was -12.2% (inactive). For `Cc1csc(=Nc2ccccc2)n1CCO` the value was -4.03% (inactive); for `O=C(COC(=O)/C=C/c1cn(-c2ccccc2)nc1-c1cccnc1)Nc1ccc(Cl)cc1Cl`, -3.93% (inactive). The result for `CCc1ccc(CNC(=O)CCc2nc(-c3cccs3)no2)cc1` reads -2.08% (inactive). For `CC1CCCN(C(=O)c2ccc3c(c2)C(=O)N(CCC2=CCCCC2)C3=O)C1` (stereo not given) the value was 9.11% (inactive); for `Cc1ccccc1NC(=S)N(CCCN1CCOCC1)Cc1cccs1`, 25.4% (inactive).

For the compound `Cc1[nH]n(C)c(=O)c1N=Nc1ccc(S(C)(=O)=O)cc1`, the inhibition is -42.5% (inactive). Turning to `O=C(/C=C/c1ccccc1)Oc1coc(CSc2ncccn2)cc1=O`, the inhibition is -1.22% (inactive). On to `COC(=O)c1ccc(NC(=S)NN2CCOCC2)cc1`, for which the inhibition is 0.284% (inactive). For `Cc1ccc(-n2c(C)cc(C(=O)CSc3nnc4ccccn34)c2C)cc1` the value was -7.8% (inactive); for `CC(C)(C)c1ccc(C(=O)NCc2nnc(SCC(=O)N3CCCc4ccccc43)n2-c2ccccc2)cc1`, -3.07% (inactive).

Turning to `CCOC(=O)C(=O)Nc1nc(-c2ccccc2)c(CC)s1`, the inhibition was -8.25% (inactive). Turning to `CC(O)c1nc2c(c(=O)n(C)c(=O)n2C)n1C` (stereo not given), the inhibition was -12.1% (inactive). The result for `O=C(NCCc1ccccc1)C1CCC(Cn2c(=O)c3ccccc3n(Cc3cccnc3)c2=O)CC1` (stereo not given) reads -9.56% (inactive).

For the compound `Cc1onc(C(=O)NCc2ccc(F)cc2)c1[N+](=O)[O-]`, the inhibition was -2.07% (inactive).

The values above are taken from PubChem BioAssay AID1430 (University of Pittsburgh Molecular Library Screening Center, 2008).
